FLuc modulator: qHTS profiling assay for firefly luciferase inhibitor/activator using purifed enzyme and Km concentrations of substrates (counterscreen for miR-21 project); Luciferin 4-monooxygenase (Photinus pyralis), P08659; AID 588342, 2011; purified FLuc, Km substrates, luminescence inhibition; Potency, µM (titrated, usually from 57.5 µM), without a hit: at the top dose activity change, negative = inhibition, usual class: inhibitors; 360,000 tested, 6.9% active;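 also: plate controls were vehicle for no effect and reference inhibitor for full effect; nearly all actives have a fitted effect of over 55% in size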
Target sequence (P08659 whole entry, looked up): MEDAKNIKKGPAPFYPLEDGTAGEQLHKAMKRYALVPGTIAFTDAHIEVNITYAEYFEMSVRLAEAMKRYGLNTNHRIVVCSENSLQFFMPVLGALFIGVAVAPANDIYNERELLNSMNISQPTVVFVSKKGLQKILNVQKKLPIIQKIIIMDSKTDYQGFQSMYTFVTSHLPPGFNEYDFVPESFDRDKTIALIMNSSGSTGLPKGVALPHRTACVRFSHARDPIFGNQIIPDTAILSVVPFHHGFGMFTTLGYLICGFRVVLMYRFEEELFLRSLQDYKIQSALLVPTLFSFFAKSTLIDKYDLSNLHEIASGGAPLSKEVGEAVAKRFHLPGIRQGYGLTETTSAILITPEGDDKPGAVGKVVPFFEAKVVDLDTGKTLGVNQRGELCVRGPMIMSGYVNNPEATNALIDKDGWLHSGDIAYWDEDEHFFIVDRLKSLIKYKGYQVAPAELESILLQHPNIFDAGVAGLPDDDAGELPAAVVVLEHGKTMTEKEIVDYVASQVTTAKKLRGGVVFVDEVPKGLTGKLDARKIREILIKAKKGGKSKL
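Biochemical qHTS of compounds, final roughly 60 µM downward over six points, against 10 nM purified firefly luciferase using Km concentrations of substrates (10 uM D-luciferin, 10 uM ATP) in Tris acetate pH 7.5 buffer; luminescence output.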
SMN2 splice enh: qHTS Assay for Enhancers of SMN2 Splice Variant Expression; HEK293 SMN2-luciferase splicing reporter, luminescence, 30-36 h; Potency, µM (highest dose often 46.1 µM), for the others: top-dose activity change, positive = activation, most hits filed as activators; 210,000 tested, 2.8% active; also: % of control where 0% means no effect; nearly all actives have a fitted effect of over 55% in size
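HEK293 cells carry an SMN2 minigene-luciferase reporter in which exon 7 inclusion puts luciferase in frame. Cells were seeded at 2000 cells/well, attached for 10-12 hours, then exposed to compounds for 30-36 hours at 37C before ONE-Glo luminescence.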
p53 reactivator: qHTS assay for re-activators of p53 using a Luc reporter; 320,000 tested, 0.063% active; AID 504706, 2011; H1299 p53-A138V BP100-luciferase reporter, luminescence, 24 h; Potency, µM (highest dose often 92.2 µM), without a hit: at the highest dose activity change, positive = activation, hits mostly activators; also: % of control where 0% means no effect; nearly all actives have a fitted effect of over 45% in size
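H1299 (p53-null), stable ts p53-A138V + BP100-Luc; 1000 cells/well, Opti-MEM/10% FBS; cpd 4 pt, 1:5; 24 h, 37 deg C, 5% CO2; detection reagent 10 min RT; luminescence.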
ELG1 genotoxic: qHTS screen for small molecules that induce genotoxicity in human embryonic kidney (HEK293T) cells expressing luciferase-tagged ELG1; HEK293T ELG1-luciferase reporter, luminescence, 16 h; Potency, µM (top dose mostly 46 µM), for inactives: at the top dose activity change, positive = activation, usual class: activators; 330,000 tested, 1.3% active; AID 504466, 2011; also: % of control where 0% means no effect; nearly all actives have a fitted effect of over 60% in size
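Genotoxicity was scored as increased ELG1-luciferase reporter signal, measured by ONE-Glo luminescence (30 min, room temperature). Compound or vehicle exposure of the HEK293T reporter cells lasted 16 hr at 37°C.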
Rab9 promoter act: qHTS Assay for Rab9 Promoter Activators; AID 485297, 2010; 320,000 tested, 2.8% active; Potency, µM (series often up to 9.22 µM), inactives show at the highest dose activation, negative = inhibition, most hits filed as activators; Huh7 Rab9 promoter-luciferase reporter, luminescence, 24 h; also: % of control where 0% means no effect; nearly all actives have a fitted effect of over 60% in size
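Quantitative HTS format; Huh7 Rab9-luciferase reporter cells (1500/well) receive compound 2 h post-plating, incubate 24 h at 37 °C, then get luciferase reagent for 10 min before luminescence reading.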
NPC1 promoter act: qHTS Assay for NPC1 Promoter Activators; AID 485313, 2010; 320,000 tested, 2.4% active; Potency, µM (titrated, usually from 9.22 µM), inactives show top-dose activation, actives largely listed as activators; Huh7 NPC1 promoter luciferase reporter, 24 h; also: % of control where 0% means no effect; nearly all actives have a fitted effect of over 60% in size
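Huh7 reporter cells (NPC1 promoter driving luciferase) are dosed with compound for 24 h at 37 °C, 5% CO2; luciferase detection reagent is then added and luminescence measured after 10 min at ambient temperature.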
Active calls of the source: *; ? = inconclusive; · = no result shown; ! = a repeat was not active; [ ] = remark or other dose. Most compounds without a hit are left out; they make up all but 7.4% or so of the library. Calls follow the shape of the dose curve; as a rule, active = well fitted curve in the direction sought with a large enough effect; inconclusive = small, poorly fitted or top-dose-only effect, or another doubt; inactive = no such curve, though single readings can be large; an effect the other way counts as inactive or inconclusive. Potency is read from the fitted curve at half-maximal effect.

SMILES	FLuc modulator	SMN2 splice enh	p53 reactivator	ELG1 genotoxic	Rab9 promoter act	NPC1 promoter act
CCn1c(C(=O)NCc2cccc(Br)c2)cc2oc3ccccc3c21	3.1%	?	·	·	·	·
c1ccc(-c2nc(-c3ccccn3)no2)cc1	0.536µM*	0.501µM*	-7.0%	?	?	0.112µM*
Cc1ccccc1-c1ccnc2c(-c3ccc(F)cc3)c(C)nn12	?	19.2%	·	·	·	·
COc1ccc(CCNC(=O)c2cnn(-c3ccc(F)cc3)c2C2CCN(C(=O)OC(C)(C)C)CC2)cc1OC	-1.5%	·	·	·	·	·
CC(=O)c1ccc(NC(=O)CCc2c(C)nc3cc(-c4ccc(Cl)cc4)nn3c2C)cc1	16.9µM*	-20.7%	·	·	·	·
COc1ccc(CN(C(=O)Cn2nnc(-c3ccc(C)o3)n2)C(C(=O)NCC2CCCO2)c2ccco2)cc1 (centres undefined)	0.19µM*	·	-0.7%	?	?	?
COc1ccc(N(C(=O)c2snc(C(N)=O)c2N)C(C(=O)NC2CCCC2)c2cc(OC)ccc2OC)cc1 (centres undefined)	-2.8%	·	1.9%	-2.8%	0.3%	-3.9%
Cc1cccn2cc(-c3ccc4c(c3)NC(=O)CO4)nc12	10.7µM*	·	11.2%	11.4%	?	25.3%
CSc1nc(O)c(/C=C2\C=Nc3ccccc32)[nH]1	10.7µM*	?	?	?	?	20.8%
COCC(=O)N1CCC[C@@]2(CCN(Cc3ccccc3)C2)C1	·	1.8%	·	·	·	·
COc1cc(O)oc1C=Nc1ccc(Oc2ccccc2)cc1	15.1µM*	-22.6%	?	15.6%	?	?
C=CCn1cccc(C(=O)Nc2ccc(C)c(C)c2)c1=O	10.7µM*	·	17.0%	?	2.24µM*	1.58µM*
O=C(CSc1nnc(NC(=O)c2ccccc2)s1)NCc1ccco1	4.78µM*	·	-0.6%	?	3.16µM*	2.82µM*
C/C(=N\NC(=O)c1ccc(O)cc1)c1cccc(NC(=O)c2ccccc2C)c1	2.69µM*	·	18.3%	6.5%	?	0.1%
COc1ccccc1NC(=O)C(=O)N/N=C/c1cccs1	9.53µM*	9.6%[1.84 µM]	29.3%	?	?	26.1%
O=C(Nc1ccc2c(c1)OCCO2)c1cccc2nc3ccccc3nc12	?	-17.0%	-3.2%	-4.9%	-1.4%	-2.9%
Cc1cc(C(=O)NC2=NCCS2)c2ccccc2n1	-4.3%	17.0%	-2.4%	-0.3%	0.1%	-8.3%
O=C(Nc1ccc2ccccc2c1)c1cnccn1	?	11.2µM*	?	?	1µM*	3.55µM*
CC1(C)CC(=O)c2sc(NC(=O)CCS(=O)(=O)c3ccccc3)nc2C1	-0.4%	-15.4%	-18.1%	-20.1%	-10.2%	6.3%
CNC(=S)N/N=C(\C)c1ccc2c(c1)OCO2	-0.5%	7.1%	5.9%	6.1%	-0.4%	1.4%
CCOC(=O)c1ccc(N2CCN(c3ccccc3OC)CC2)c(NC(=O)Nc2ccc(CC)cc2)c1	6.6%	·	·	·	·	·
CN(c1ccccc1)S(=O)(=O)c1nnc(NC(=O)COc2ccccc2)s1	0.426µM*!	·	1.8%	-1.5%	-2.4%	2.5%
Cc1ccc(/C=C2/SC(=S)N(CCC(=O)N3CCN(C)CC3)C2=O)cc1	?	·	?	-1.8%	-8.3%	-0.8%
CC1CCN(CCCn2c(=S)[nH]c3c(sc4ccc([N+](=O)[O-])cc43)c2=O)CC1	-5.2%	15.4%	4.2%	3.7%	-0.4%	7.1%
C/C(=N\NC(=S)Nc1cc(S(=O)(=O)N2CCOCC2)ccc1Cl)c1ccccc1F	26.9µM*	-82.3%	?	7.9%	-14.7%	-5.2%
SMILES	FLuc modulator	SMN2 splice enh	p53 reactivator	ELG1 genotoxic	Rab9 promoter act	NPC1 promoter act
CCOc1ccc(-c2nn[nH]n2)cc1	10.7µM*	27.5%	7.3%	2.7%	-4.4%	10.2%
O=C(Nc1nc2c(Br)cccc2s1)C1CC1	-16.4%	·	3.1%	-7.8%	18.4%	9.9%
O=Cc1ccc(N2CCCC2)c([N+](=O)[O-])c1	-2.3%	-2.6%	1.0%	0.8%	-3.3%	-2.8%
CCOc1ccc(C(=O)Nc2cc(-c3nc4ccccc4[nH]3)ccc2C)cc1[N+](=O)[O-]	8.49µM*	-20.2%	-3.8%	-7.4%	-2.5%	-0.8%
COc1ccc(-c2csc(CCn3nc(C)cc3C)n2)cc1	?	-27.6%	-0.2%	-2.7%	8.6%	2.2%
Cc1ccc(NC(=O)Nc2cnc3ccccc3c2)cc1	?	12.6µM*	24.4%	?	1.26µM*	2.24µM*
Cc1ccccc1CN1CCc2nc(Nc3ccc4c(c3)OCCO4)ncc2C1	13.5µM*	·	·	·	·	·
C(=C\c1ccncc1)/c1ccncc1	4.7%	·	-0.1%	2.6%	-5.6%	1.8%
O=C(NCCc1ccccc1)/C(=C\c1ccccc1)NC(=O)c1ccco1	0.4%	·	23.1%	4.9%	0.2%	-5.2%
COc1cccc(/C=N/c2oc(-c3ccccc3)cc2C#N)c1O	?	-10.0%	7.5%	-5.3%	15.3%	-2.2%
COc1ccc(/C=C(\C#N)c2nc(-c3cc4c(ccc5ccccc54)oc3=O)cs2)cc1O	-17.1%	-7.6%	·	·	·	·
Clc1ccccc1N=C1NN=C(c2cccs2)CS1	12µM*	8.91µM*	?	?	2µM*	3.16µM*
CCCSc1nnc(Nc2ccccc2C)s1	19µM*	?	17.7%	?	2.82µM*	28.1%
CCOC(=O)Nc1nc(C)c(C(=O)c2ccc(Cl)cc2)s1	5.4%	24.3%	14.4%	-0.1%	2.1%	-4.8%
Cc1cccc(NC(=O)Nc2ccc([N+](=O)[O-])cc2)n1	1.9%	23.1%	1.5%	9.1%	2.24µM*	?
C/C=C(/C)C#N	·	-36.6%	·	·	·	·
COc1ccc(/C=C/c2ccncc2)cc1OC	?	10µM*	13.8%	23.1µM*	3.6%	0.1%
c1ccc2c(c1)ncc1cccn12	-3.3%	-0.4%	0.7%	-8.0%	13.0%	-0.9%
c1ccc(CNc2ncnc3c2oc2ccccc23)nc1	19µM*	-10.6%	?	12.0%	24.5%	1.1%
